# High-throughput results from PubChem BioAssay.
# A selection: hits, their analogues and other compounds. The true share with any hit is near 1%.
# Phagocyt inh = inhibitors of macrophage phagocytosis | 110,000 tested, 0.07% active | inhibition, % at 5 µM | AID 1029 | J774A.1 macrophage IgG-bead phagocytosis, imaging;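 active means inhibition above the mean of the plate negative controls plus 5 SD, cut at about 13% in these data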;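 further: phagocytic index as fraction of beads internalized from green versus red external bead signal; plate controls were DMSO negative control for no effect and cytochalasin-D positive control for full effect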
# MRP reversal = reverses drug resistance mediated by MRP. H69AR cells + 2 uM doxorubicin, CellTiter-Glo, 72 h. differential viability (reversal), % at 10 µM. 85,000 tested, 0.04% active. AID 602;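 active means viability drop by adding the cancer drug above about 55%, with treated viability meeting a 40% cutoff, limit read from the data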;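 further: viability without doxorubicin minus viability with 2 µM doxorubicin for each compound; larger differential means the compound sensitizes cells more to doxorubicin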
# sEH activator = increases human soluble epoxide hydrolase activity; AID 717; 91,000 tested, 0.04% active; activation, % at 2 µM; P34913; purified human sEH enzymatic activity, activator screen; in the data active means activation above about 37%
# Target sequence (P34913 whole entry, looked up): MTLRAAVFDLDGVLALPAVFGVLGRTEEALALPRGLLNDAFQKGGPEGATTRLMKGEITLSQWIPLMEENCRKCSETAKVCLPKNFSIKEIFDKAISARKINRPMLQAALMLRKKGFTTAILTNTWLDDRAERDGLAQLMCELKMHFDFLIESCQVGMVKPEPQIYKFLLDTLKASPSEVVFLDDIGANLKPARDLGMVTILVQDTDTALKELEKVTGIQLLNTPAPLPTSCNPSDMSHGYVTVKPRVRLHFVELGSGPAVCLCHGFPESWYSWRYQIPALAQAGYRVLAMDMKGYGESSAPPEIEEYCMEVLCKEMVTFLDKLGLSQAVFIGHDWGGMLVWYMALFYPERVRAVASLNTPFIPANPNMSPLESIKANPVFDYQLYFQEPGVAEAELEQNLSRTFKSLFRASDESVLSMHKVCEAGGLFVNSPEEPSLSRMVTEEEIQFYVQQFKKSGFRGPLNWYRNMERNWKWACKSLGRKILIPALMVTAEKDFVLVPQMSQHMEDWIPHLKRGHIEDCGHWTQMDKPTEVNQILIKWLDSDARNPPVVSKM
# MRP-1 activ = MRP-1 activation; H69AR cells + doxorubicin, viability rescue, CellTiter-Glo; viability increase, % at 10 µM; 140,000 tested, 0.61% active; AID 799;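 active means viability gain under doxorubicin at or above a set limit, the compound median plus 3 SD, cut at about 4.7% in these data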;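 further: MRP-1 overexpressing cells given doxorubicin 25 µM after compound pretreatment; 18-22 h compound pretreatment then 72 h with doxorubicin before readout; 0% = doxorubicin-only wells and 100% = vehicle-treated cells without doxorubicin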
# sEH inh = blocks human soluble epoxide hydrolase activity. recombinant human sEH enzymatic activity assay. P34913. 91,000 tested, 0.34% active. inhibition, % at 2 µM; in the data active means inhibition above about 80%
# sdo1 growth = restores growth of sdo1-depleted yeast | 140,000 tested, 0.21% active | S. cerevisiae sdo1-depleted JHY4D growth rescue, OD600 30 h; active compounds read high; pdr5 snq2 efflux-pump mutant strain | z-score at 10 µM | AID 817;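 active means z-score above 3 at both the 24 hr and the 30 hr optical density reads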;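 further: z-score against mean and SD of all compound wells on the same plate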
# Starred values were filed as active, the others as inactive; / = not tested or not shown.
SMILES,Phagocyt inh,MRP reversal,sEH activator,MRP-1 activ,sEH inh,sdo1 growth
COc1cccc(N2CCN(Cc3coc4c(Cl)cc(Cl)cc4c3=O)CC2)c1,/,-2,/,/,/,/
c1ccc(C(c2ccccc2)N2CCN(c3nc4ccccc4n4cnnc34)CC2)cc1,1,-6,-3,6.7*,7,-0.23
S=C(c1ccc(-c2ccccc2Cl)o1)N1CCCCC1,-14,/,/,5.3*,/,-0.91
CCN(CC)S(=O)(=O)c1cccc(C(=O)c2c(C)cc3ccccn23)c1,-7,/,/,4.8*,/,-0.67
Cc1oc(-c2ccccc2F)nc1CN1CCC(C(=O)NC2CCCc3ccccc32)CC1 (stereo unspecified),-1,/,/,-4,/,-0.02
CN(c1ccc(C(=O)Nc2ccccc2C(=O)N2CCCC2)cc1)S(C)(=O)=O,2,0,1,-3,-3,1.5
Cc1cc(C)c(N=Cc2c(O)n(-c3nccs3)c(=O)c3ccccc23)c(C)c1,-9,/,/,7.5*,/,-1.3
Cc1occc1C(=O)NNC(=O)Nc1ccc(Cl)c(Cl)c1,/,/,/,4.9*,/,0.07
O=C(N/N=C\c1ccc(-c2ccc([N+](=O)[O-])cc2)o1)C1COc2ccccc2O1 (stereo unspecified),-4,/,/,-1,/,-1.3
CCC1(C)Cc2c(sc3nnn(CC(=O)Nc4ccccc4C)c(=O)c23)CO1 (stereo unspecified),1,/,-10,1,12,-0.25
CC(=O)N1CCN=C1SCc1ccc(Br)cc1,0,10,-3,9.4*,2,0.82
Cc1noc(C)c1COc1ccc(C(=O)OCC(=O)NCc2ccccc2Cl)cc1,1,/,/,-4,/,-0.96
CS(=O)(=O)N(CC(=O)N1CCC(C(N)=O)CC1)c1ccc(Cl)c(C(F)(F)F)c1,-2,9,-3,0,5,1.5
Cc1ccc(C(=O)NNC(=O)c2ccc(SCC3CCCO3)c([N+](=O)[O-])c2)cc1 (stereo unspecified),-2,4,-13,8.2*,15,0.49
Cc1ccc(S(=O)(=O)NNC(=O)c2snnc2C)cc1,/,24,4,-3,-4,0.39
COc1ccc(NC(=O)N2CCCC(c3nc(-c4ccc(C(C)C)cc4)no3)C2)cc1 (stereo unspecified),-2,2,-92,0,92*,-1.9
Fc1ccc(Sc2cc(Cl)c(-c3ccccc3)nn2)cc1,/,/,4,-3,-1,-2
COc1ccc(OC)c(/C=N/NC(=O)c2csc3ccccc23)c1,/,/,-84,0,84*,0.13
O=C(NC1CCCCC1)NC1CC2CCC(C1)N2Cc1nnnn1Cc1ccc2c(c1)OCO2 (stereo unspecified),/,6,-95,0,95*,0.07
CCc1ccc(C(C(=O)NC2CCCCC2)N(C(=O)CNC(=O)c2ccco2)c2cccnc2)cc1 (stereo unspecified),/,8,-7,/,7,/
C=CCNC(=S)NCCCCC1NC(=S)N(CC=C)C1=O (stereo unspecified),-6,/,/,-4,/,1.2
COc1cc(/C=C(\C#N)c2ccccn2)ccc1OCc1ccccc1Cl,-9,/,/,5.9*,/,-0.86
COc1ccc(OC)c(-c2csc(NC(=O)C3c4ccccc4Oc4ccccc43)n2)c1,-13,/,/,9.4*,/,-0.4
Cc1ccc(OCc2nnc(SCc3nc4ccccc4[nH]3)n2Cc2ccco2)cc1,-4,-5,3,3,-1,-1.1
C=CCNc1nc(Nc2ccc([N+](=O)[O-])cc2)nc(OCC)n1,-6,/,/,-1,/,-1.3
SMILES,Phagocyt inh,MRP reversal,sEH activator,MRP-1 activ,sEH inh,sdo1 growth
COc1ccc(C2CC(c3ccc(Cl)cc3)n3nc(N)nc3N2)cc1 (stereo unspecified),0,24,3,30*,-1,0.14
CSc1nc(Cl)cc(N(CCO)CCO)n1,/,/,-4,-3,4,0.03
O=C(NC(=S)Nc1nc(-c2ccccc2)cs1)c1cccs1,4,/,/,-1,/,-0.81
Cc1ccc(C(=O)N/N=C2/NC(=O)CC(C(=O)Nc3ccccc3)S2)cc1 (stereo unspecified),-7,/,/,-1,/,1.3
O=C(CO/N=C/c1ccc2c(c1)OCO2)Nc1cccc(Br)c1,0,/,/,3,/,-1.1
Cc1ccc(NC(=O)C2CCCO2)cc1[N+](=O)[O-] (stereo unspecified),-12,/,/,1,/,0.74
COc1cc(CNC(=O)c2cccc(COc3ccc(Cl)cc3)c2)cc(OC)c1,-13,/,/,4.8*,/,-1.1
CCOCCCNS(=O)(=O)c1ccc(-n2cnnn2)c(OC)c1,/,16,4,1,-3,-0.41
COc1ccc(NC(=O)C(=O)N/N=C/c2cc(C)n(-c3cccc(Cl)c3Cl)c2C)c(OC)c1,/,/,-3,5.3*,3,-0.49
CCN(CC)S(=O)(=O)c1cc(NC(=O)C(=O)c2c(-c3ccccc3)cc3ccccn23)ccc1C,2,5,11,6.9*,-8,-0.34
CCOc1ccccc1Nc1nc(N)nc(CN(C)C2CCCCC2)n1,3,80*,-4,-4,4,1.2
COc1ccc(-c2cc(C(=O)Nc3sc4c(c3C#N)CCCC4)c3ccccc3n2)cc1,-8,/,/,6.0*,/,0.22
CCOc1ccc(NC(=O)N2CCC(c3ccc(C)cc3)C2)cc1 (stereo unspecified),/,0,-82,0,82*,0.26
CCC(=O)Nc1ccc(N2CCN(C(=O)c3ccccc3C)CC2)cc1,1,32,2,-1,-1,-0.08
O=C1NC(=Nc2ccc(Cl)cc2)SC1Cc1cc(Cl)ccc1Cl (stereo unspecified),-10,/,/,6.9*,/,-1.5
Nc1ccnc(Oc2ccc(F)cc2)c1,-6,/,/,-2,/,1
COc1ccc(NC(=O)c2oc3ccccc3c2NC(=O)c2ccc3c(c2)OCO3)cc1,-1,/,2,8.4*,-1,-0.52
O=C(Nc1ccccc1Cl)C1CCN(Cc2cnn(-c3ccccc3)c2-n2cccc2)CC1,-1,-4,-24,-4,24,-0.81
O=C(NC(=S)Nc1ccccc1N1CCOCC1)c1ccc(-c2cc(Cl)ccc2Cl)o1,-7,/,/,15*,/,-1.6
COc1ccc(OCC(=O)N2CCN(C(=O)c3ccco3)CC2)cc1,0,-2,41*,-3,-37,-0.06
Cc1ccccc1CSc1ccc(-c2ccc3c(c2)OCO3)nn1,-9,/,/,4,/,0.03
COc1ccccc1OCC(=O)Nc1sc2c(c1C(=O)NCC1CCCO1)CCC2 (stereo unspecified),0,/,-7,-1,8,-0.98
COc1ccc(C2C(C(=O)OCC(=O)NC(C)(C)C)CCC(=O)N2c2ccc(C)cc2)cc1OC (stereo unspecified),0,/,-1,5.7*,0,-0.69
O=C(/C=C/NCC(=O)c1ccccc1)c1ccc(Br)cc1,-13,/,/,1,/,0.06
